Marburg entry inh = Marburg virus entry inhibition; Marburg virus pseudotyped entry inhibition, cell reporter; Potency, µM (highest dose often 37.8 µM), actives largely listed as inhibitors; hit rate 1.8% among 300,000; calls by dose curve; tested in HEK293 cells
CHX counter = counter-screen for Shiga toxin inhibitors: cycloheximide protein synthesis inhibition. AID 2314. cell reporter, cycloheximide protein synthesis inhibition counterscreen. max response, %. hit rate 12% among 300,000; in the data active means max response mostly above about 13%, no sharp cut-off; inactive means mostly below about 14%; further: read at 38.3 µM for the half of the compounds with a filed dose
Shiga toxin inh = blocks Shiga toxin action in Vero cells. Vero cells, Shiga toxin protein synthesis inhibition reporter. inhibition, % at 38.7 µM. hit rate 9.2% among 290,000. AID 2315; in the data active means inhibition mostly above about 28%, no sharp cut-off; inactive means mostly below about 43%
LASV entry inh = Lassa virus entry inhibition. Potency, µM (doses to about 37.9 µM), hits mostly inhibitors. hit rate 1.2% among 300,000. AID 540256. Lassa virus pseudotype entry inhibition, cell reporter; calls by dose curve; tested in HEK293 cells; further: nearly all actives have a fitted effect of over 50% in size
AMA1 RON2 block = inhibitors of Plasmodium falciparum AMA1-RON2 interaction. Potency, µM (doses to about 58.2 µM), actives largely listed as inhibitors. hit rate 0.2% among 360,000. AlphaScreen AMA1-biotinylated RON2 peptide binding; active means well fitted inhibition curve with a large enough effect; inconclusive means small, poorly fitted or top-dose-only effect; inactive means no such curve, though single readings can be large or run the other way; further: nearly all actives have a fitted effect of over 45% in size
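AMA1 (3D7) with his tag at 25 nM final met compounds first, then biotinylated RON2 peptide at 25 nM; detection used donor plus acceptor beads, 10 µg/mL apiece, read by AlphaScreen after 30 min at room temperature.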
Numbers stand for hits; 0 = inactive; ? = inconclusive; - = no result shown; ! = a repeat was not active; [ ] = another dose, or the depositor's remark. This excerpt belongs to a sample that is enriched for hits.

SMILES | Marburg entry inh | CHX counter | Shiga toxin inh | LASV entry inh | AMA1 RON2 block
COc1ccccc1-c1sc2cc3c(cc2c1C#Cc1cncn1C)OCO3 | - | - | - | - | 0
CC(C)NC(=O)Nc1ccc2c(c1)C(=O)N([C@H](C)CO)C[C@H](C)[C@@H](CN(C)S(=O)(=O)c1cn(C)cn1)O2 | - | - | - | - | 0
CC(C)c1ccc(CNc2ccc(N3CCOCC3)cc2)cc1 | 0 | 0 | 0 | ? | ?
N=c1n(CCN2CCCCC2)c2ccccc2n1CC(O)c1cccc(Br)c1 (centres undefined) | 11.2µM | 0 | 0 | ? | 0
O=C(Nc1ccncc1)c1cccs1 | 0 | 0 | 0 | 0 | 0
COC(=O)N/N=C/c1cccc(OCCSc2ccc(Cl)cc2)c1 | ? | 34 | 60 | ? | 0
C=CCn1cccc(C(=O)Nc2cc(OC)c(OC)c(OC)c2)c1=O | ? | 0 | 0 | 0 | 0
CCOc1ccc(NC(=S)Nc2ccc(OCC)cc2)cc1 | ? | 0 | 0 | ? | 0
Cc1cccc(/C=N/NC(=O)c2ccc(F)cc2)n1 | - | 20 | 40 | - | 0
O=C(c1ccccc1)c1nc2c(n1O)CCCCC2 | 0 | 32.0 | 44.0 | 0 | 0
COc1ccc(C=NNC(=O)NN=Cc2ccc(OC)c(OC)c2)cc1OC | ? | - | - | ? | 0
Cc1nc2cc(NCc3nc4ccccc4n3Cc3ccccc3)ccc2n1C | 10µM | 27 | 44 | ? | ?
CCCN(CC(=O)Nc1ccc(Cl)cc1Cl)C(=O)/C=C/c1ccco1 | ? | 76.8 | 174.1 | ? | 0[2.32 µM]
O=C1CN(C(=O)c2cccc(S(=O)(=O)N3CCCC3)c2)c2ccccc2N1 | - | 0 | 0 | - | 0
O=C1NC(=O)/C(=C/c2cccc([N+](=O)[O-])c2)N1 | - | 0 | 0 | - | 0
Cc1cccc(N=C2NN=C(c3ccc4c(c3)OCCO4)CS2)c1 | ? | 27 | 93 | ? | 0
O/C(=C\c1ccc2ccccc2n1)c1ccc(O)cc1O | 7.1µM | 33 | 39 | ? | 0
O=C(NC(=S)Nc1ccc2c(c1)OCCO2)c1ccco1 | ? | 46.1 | 99.6 | ? | 0
Cc1ccc(CNc2cnccn2)cc1 | 0 | 0 | 27 | 0 | 0
CC(Oc1ccc(F)cc1)C(=O)Nc1cccc(S(=O)(=O)N(C)c2ccccc2)c1 (centres undefined) | - | - | - | - | 0
O=C(CCCc1nc2ccccc2s1)N1CCN(c2ccccc2)CC1 | ? | 0 | 0 | 0 | 0[11.6 µM]
Clc1cc(-c2ccccc2)nc(-c2ccccc2)n1 | 0 | - | - | ? | 0
NNC(=O)c1ccc(COc2ccc3c(c2)CCC3)o1 | ? | 0 | 0 | 0 | 0
O=C(Nc1ccc2c(c1)OCCO2)c1cccnc1 | ? | 25 | 59 | ? | 0
CN(C(=O)CSc1nnc(-c2ccc([N+](=O)[O-])cc2)o1)c1ccccc1 | 0 | - | - | 0 | -
SMILES | Marburg entry inh | CHX counter | Shiga toxin inh | LASV entry inh | AMA1 RON2 block
Cc1ccc(S(=O)(=O)CCC(=O)c2ccc(F)cc2)cc1 | ? | 0 | 0 | 0 | 0
Cc1cc(-c2ccccc2)nc(N/N=C/c2ccc(O)cc2)n1 | ? | - | - | 8.91µM | 0
COc1ccc(N2CC(C(=O)Nc3nnc(SCc4ccccn4)s3)CC2=O)cc1 (centres undefined) | 0 | 20 | 0 | 0 | 0
CC(C)Oc1ccc(NC(=O)c2ccncc2)cc1 | 0 | 19 | 63 | 0 | 0
C/C(=N\OC(=O)c1ccc(Cl)cc1)c1sc(-c2ccccc2)nc1C | ? | 0 | 0 | 0 | 0
O=C(CN1C(=O)/C(=C/c2c(F)cccc2Cl)Oc2ccccc21)NCc1ccco1 | - | 38.6 | 77.2 | - | -
NS(=O)(=O)c1ccc(NC(=S)NCCc2ccccc2)cc1 | 0 | 0 | 0 | 0 | 0
CCOc1ccc(N=Nc2c(N)[nH][nH]c2=O)cc1 | 0 | 78 | 68 | ? | 0
Nc1cc([N+](=O)[O-])ccc1Nc1ccccc1 | ? | 0 | 0 | ? | ?
CCc1ccc(S(=O)(=O)Nc2ccc(-c3ccc4nncn4n3)cc2)s1 | 0 | - | - | 0 | 0
CCC(=O)N1CCc2cc(Br)cc(S(=O)(=O)CCC(=O)NCc3ccco3)c21 | 0 | 0 | 0 | 0 | 0
O=c1[nH]c(=O)n(Cc2ccccc2)c2nc(-c3ccc(Oc4ccc(F)cc4)c([N+](=O)[O-])c3)n(CCO)c12 | ? | 0 | 0 | ? | 0
COc1ccc(/C=C/C(=O)C(C)(C)C)cc1OC | - | 16 | 0 | - | 0
CCOc1ccc(NC(=O)Nc2cc(C(C)C)c(O)cc2C)cc1 | ? | 0 | 0 | 0 | 0
Cc1cc(C)c2nc(N3C(=O)C(O)=C(C(=O)c4ccco4)C3c3cccc(O)c3)sc2c1 (centres undefined) | - | - | - | - | 0
COc1ccc(C2CC(=O)c3cc(-c4nc(-c5cccc([N+](=O)[O-])c5)cs4)c(=O)n(-c4ccc(C)c(C)c4)c3C2)cc1 (centres undefined) | 0 | - | - | 0 | -
COc1cc(/C=C(/C#N)c2nc3ccccc3[nH]2)ccc1OC(=O)c1ccco1 | 0 | 28 | 82 | 0 | 0
O=C(CSc1ccccc1)NC(=O)NCc1ccccc1 | 0 | 0 | 0 | - | 0
Cc1nn(-c2cc(C(F)(F)F)ccc2Cl)c2nc(C(F)(F)F)[nH]c(=O)c12 | 0 | 0 | 0 | 0 | 0
CCc1ccc(/C=N/NC(=O)c2ccccn2)cc1 | ? | 0 | 0 | 1.4µM | 0
O=C(/C=C/NNC(=O)c1ccc(Br)cc1)c1ccccc1 | ? | 32 | 84 | ? | 0
O=C1[C@H]2[C@H]3[C@H](O)[C@H](O)C/C(=N\OCc4ccccc4)[C@H]3CC[C@H]2C(=O)N1C1CCCCC1 | 0 | - | - | - | -
COc1ccc(CNC(=O)Cc2c(C)c3c(cc(C)c4c(C)coc43)oc2=O)cc1 | 0 | - | - | ? | -
Cc1ccc(NC(=O)CCC(=O)c2cccs2)c(Br)c1 | 0 | 36 | 115 | 0 | 0
c1ccc(COc2ncnc3c2ncn3CCCNCC(c2ccccc2)c2ccccc2)cc1 | - | - | - | - | 0
SMILES | Marburg entry inh | CHX counter | Shiga toxin inh | LASV entry inh | AMA1 RON2 block
COc1ccc(C2CC(O)(c3ccccc3)Oc3cc(OC)c(OC)c(OC)c32)cc1 (centres undefined) | - | 19.6! | 0 | - | 0
COc1cc(CCNC(=O)c2ccccc2NC(=O)C2=C(C)OCCS2)cc(OC)c1OC | - | 0 | 0 | - | 0
CCCNC(=O)C1(C)CCCN(C(=O)COc2ccc(Cl)cc2Cl)C1 (centres undefined) | - | - | - | - | 0
CC(C)(C)CC(=O)Nc1ccc(-c2cn3cccnc3n2)cc1 | 0 | 38.8 | 72.1 | ? | 0
Cc1oc(-c2ccccc2Cl)nc1CSCC(=O)NC1CCCC1 | 0 | 0 | 0 | 0 | 0
Cc1nnc(SCC(=O)N(C)C2CCCCC2)s1 | ? | 11 | 0 | ? | 0
N#Cc1ccsc1NC(=O)CCN1CCN(C(c2ccccc2)c2ccccc2)CC1 | 10µM | 0 | 0 | ? | 0
Cc1ccc(Nc2ncnc3c2oc2ccccc23)cc1 | ? | 45.0 | 0 | 0 | 0
